Results from PubChem BioAssay (Tox21).
Values without a mark were called inactive. Records with an inconclusive call do not appear. Where a call stands in place of a potency, no number is given. The source made the active and inactive calls. Unless noted, calls come from the whole dose curve.

How the values were obtained:
[1] = Nuclear factor erythroid 2-related factor 2/antioxidant responsive element (Nrf2/ARE) small molecule agonists: qHTS cell viability counter screen in human keratinocytes (AID 1919968; active = well fitted curve in the direction sought with a large enough effect in the repeat runs; an effect the other way counts as inactive or inconclusive; note: nearly all actives have a fitted effect of over 55% in size; note: potency is the fitted concentration of half-maximal effect)
Outline: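 KeratinoSens cells (HaCaT keratinocytes stably carrying an ARE-luciferase reporter) were seeded at 1,500 cells/well and rested 5 h at 37 C/5% CO2. They were then exposed to compounds in DMSO for 23 h. Viability was read by CellTiter-Fluor fluorescence after 1 h.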

[2] = Nuclear factor erythroid 2-related factor 2/antioxidant responsive element (Nrf2/ARE) small molecule agonists: luciferase reporter gene qHTS assay in human keratinocytes (AID 1919969); note: nearly all actives have a fitted effect of over 35% in size
[3] = molecular target: Gonadotropin-releasing hormone receptor (Homo sapiens) (UniProt P30968); assay: Human gonadotropin-releasing hormone receptor (GnRHR) small molecule agonists, calcium flux assay in GnRHR-HEK293 cells (AID 1920063); note: nearly all actives have a fitted effect of over 35% in size
Outline: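 HEK293 cells stably expressing human GnRHR were plated 18 h at 37 °C, loaded with calcium dye 1 h at 37 °C, then given compound in agonist mode; fluorescence (Ex/Em 480/540) read kinetically for 3 min at 1 s intervals.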

[4] = molecular target: KiSS-1 receptor (Homo sapiens) (UniProt Q969F8); assay: Human kisspeptin (KISS1R) small molecule agonists, calcium flux assay in KISS1R-HEK293 cells (AID 1920064; active = well fitted curve in the direction sought with a large enough effect in the repeat runs; an effect the other way counts as inactive or inconclusive)
Outline: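 HEK293 cells stably expressing human KISS1R were plated 18 h at 37 °C, loaded with calcium dye for 1 h at 37 °C, then given compound by pin tool. Fluorescence (Ex/Em 480/540) was read kinetically for 3 min.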

[5] = G protein-coupled receptor (GPCR) small molecule agonists, calcium flux assay: HEK293 wild type cell line counter screen (AID 1920065)
Outline: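 Cells were plated and cultured 18 h at 37 C/5% CO2, then loaded with calcium dye for 1 h at 37 C. Compounds in DMSO were pin-transferred in agonist mode, and fluorescence (Ex/Em 480/540) was read kinetically for 3 min at 1 s intervals.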

[6] = p53 small molecule agonists, cell-based qHTS assay with human liver microsomes: qHTS cell viability counter screen (AID 1963579); note: nearly all actives have a fitted effect of over 45% in size
Outline: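 Tox21 library compounds, delivered from DMSO stocks, were tested on p53RE-bla cells together with 0.5 mg/mL human liver microsomes and 0.5 mg/mL NADPH (final) over 16 h at 37 C; CellTiter-Glo luminescence served as the cytotoxicity measure.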

[7] = p53 small molecule agonists, cell-based qHTS assay with rat liver microsomes: qHTS cell viability counter screen (AID 1963580); note: nearly all actives have a fitted effect of over 45% in size
Outline: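 Viability is assessed in parallel with the p53 reporter read: HCT-116 p53RE-bla cells receive compounds plus rat microsomes and NADPH (0.5 mg/mL final apiece), incubate 16 h at 37 C, and then CellTiter-Glo luminescence is recorded.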

[8] = molecular target: 5-hydroxytryptamine receptor 2A (Homo sapiens) (UniProt P28223); assay: 5-hydroxytryptamine receptor 2A (HTR2A) small molecule antagonists, cell-based qHTS assay (AID 1963586); note: nearly all actives have a fitted effect of over 45% in size
Outline: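 Antagonist-mode intracellular calcium assay: DOI (4 nM) added after 5 min compound pre-incubation at room temperature to dye-loaded HTR2A-CHO cells. Fluorescence followed for 3 min, sampled every second.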

[9] = molecular target: 5-hydroxytryptamine receptor 2A (Homo sapiens) (UniProt P28223); assay: 5-hydroxytryptamine receptor 2A (HTR2A) small molecule agonists, cell-based qHTS assay (AID 1963587); note: nearly all actives have a fitted effect of over 30% in size
Outline: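 CHO cells stably expressing human HTR2A, plated 18 h, loaded with calcium dye 1 h at 37 C. Agonist mode: compounds added and intracellular calcium fluorescence recorded kinetically for 2 min at 1 sec intervals.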

[10] = molecular target: Muscarinic acetylcholine receptor M1 (Homo sapiens) (UniProt P11229); assay: Cholinergic receptor muscarinic 1 (CHRM1) small molecule antagonists, cell-based qHTS assay (AID 1963588); note: nearly all actives have a fitted effect of over 40% in size
Outline: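 CHRM1-CHO calcium-flux assay, antagonist mode. Cells were seeded 18 h, dye-loaded 1 h at 37 C and given compound for 5 min at RT, then acetylcholine was added at 50nM. FDSS fluorescence was read 3 min; 15 concentrations, three runs.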

[11] = molecular target: Muscarinic acetylcholine receptor M1 (Homo sapiens) (UniProt P11229); assay: Cholinergic receptor muscarinic 1 (CHRM1) small molecule agonists, cell-based qHTS assay (AID 1963589); note: nearly all actives have a fitted effect of over 35% in size
Outline: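 CHO cells stably expressing human CHRM1, seeded 18 h at 37 C/5% CO2, dye-loaded 1 h at 37 C, then given compound in agonist mode; intracellular calcium fluorescence read kinetically at 1 s intervals. Fifteen concentrations, three independent runs.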

[12] = cAMP Responsive Elements (CRE) small molecule agonists, cell-based qHTS assay (AID 1963590)
Outline: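 CRE-bla HEK 293T cells in DMEM with 10% dialyzed FBS, NEAA, pyruvate and 25 mM HEPES were plated 18 h at 37 C/5% CO2, then exposed to compounds in DMSO for 3 h before LiveBLAzer B/G FRET substrate addition.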

[13] = cAMP Responsive Elements (CRE) small molecule antagonists, cell-based qHTS assay (AID 1963591; active = well fitted inhibition curve with a large enough effect in the signal ratio in the repeat runs, not every such curve was filed as active; the % refers to the signal ratio)
Outline: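 CRE-bla HEK293T cells were plated 18 h at 37 °C/5% CO2, pinned with compound in DMSO, then stimulated with NKH477 at 0.25 uM final for 3 h. LiveBLAzer B/G FRET substrate was added and plates incubated 2 h at room temperature.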

[14] = molecular target: Beta-2 adrenergic receptor (Homo sapiens) (UniProt P07550); assay: Adrenergic beta2 receptor (ADRB2) small molecule antagonists, cell-based qHTS assay (AID 1963592); note: series mostly up to about 92 µM; nearly all actives have a fitted effect of over 50% in size
Outline: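 Cells (CHO, stable ADRB2 overexpression) incubated 18-20hr at 37C; compounds added from DMSO; agonist mix (1nM isoproterenol, 100uM IBMX, 25uM Ro-20-1724) added; 0.5hr RT; d2-cAMP and anti-cAMP-cryptate added; 1hr RT; 665/615 nm read.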

[15] = molecular target: D(2) dopamine receptor (Homo sapiens) (UniProt P14416); assay: Dopamine D2 receptor (DRD2) small molecule agonists, cell-based qHTS assay (AID 1963594); note: nearly all actives have a fitted effect of over 35% in size
Outline: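 HEK293 cells stably expressing human DRD2, pre-treated with PDE inhibitor Ro20-1724 (0.1 mM final) and compound 10 min at room temperature, then stimulated with NKH477 (200nM […]) for 30 min. cAMP read by HTRF (665/620 nm).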

[16] = molecular target: D(2) dopamine receptor (Homo sapiens) (UniProt P14416); assay: Dopamine D2 receptor (DRD2) small molecule antagonists, cell-based qHTS assay (AID 1963595; active = well fitted inhibition curve with a large enough effect in the signal ratio in the repeat runs, with a control signal flat; the % refers to the signal ratio)
Outline: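 HTRF cAMP read-out at 665 and 620 nm emission (340 nm excitation). Antagonist mode: compounds were tested against 12 nM quinpirole in DRD2-HEK293 cells, with 200 nM NKH477 raising cAMP and 0.1 mM Ro20-1724 blocking its breakdown.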

[17] = p53 small molecule agonists, cell-based qHTS assay: qHTS cell viability counter screen (AID 1963581); note: nearly all actives have a fitted effect of over 45% in size
Outline: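 p53RE-bla HCT-116 cells were exposed to compounds for 16 h at 37 C; after the beta-lactamase FRET read in the same wells, CellTiter-Glo was added and luminescence (intracellular ATP) read after 30 min at room temperature.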

[18] = molecular target: Beta-2 adrenergic receptor (Homo sapiens) (UniProt P07550); assay: Adrenergic beta2 receptor (ADRB2) small molecule agonists, cell-based qHTS assay (AID 1963593);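 note: CHO cells stably overexpressing human ADRB2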
Outline: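 CHO cells stably over-expressing ADRB2 were plated overnight at 37C, then dosed with compounds plus a stimulation mix containing 100uM IBMX and 25uM Ro-20-1724 for 0.5hr at room temperature. cAMP was measured by HTRF competition, 1hr.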

Sequence of D(2) dopamine receptor (Homo sapiens) (P14416 whole entry, looked up): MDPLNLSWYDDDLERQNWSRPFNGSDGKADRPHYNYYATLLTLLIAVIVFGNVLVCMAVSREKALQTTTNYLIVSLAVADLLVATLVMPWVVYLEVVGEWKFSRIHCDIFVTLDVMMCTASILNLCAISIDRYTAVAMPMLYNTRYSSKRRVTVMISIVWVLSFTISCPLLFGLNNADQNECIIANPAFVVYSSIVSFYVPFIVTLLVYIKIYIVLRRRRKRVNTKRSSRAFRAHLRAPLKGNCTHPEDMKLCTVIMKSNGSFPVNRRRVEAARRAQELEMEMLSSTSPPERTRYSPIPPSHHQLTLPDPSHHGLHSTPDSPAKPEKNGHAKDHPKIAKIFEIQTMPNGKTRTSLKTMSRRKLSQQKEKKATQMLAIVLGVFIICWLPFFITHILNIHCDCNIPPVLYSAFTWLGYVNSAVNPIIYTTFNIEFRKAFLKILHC
Sequence of Gonadotropin-releasing hormone receptor (Homo sapiens) (P30968 whole entry, looked up): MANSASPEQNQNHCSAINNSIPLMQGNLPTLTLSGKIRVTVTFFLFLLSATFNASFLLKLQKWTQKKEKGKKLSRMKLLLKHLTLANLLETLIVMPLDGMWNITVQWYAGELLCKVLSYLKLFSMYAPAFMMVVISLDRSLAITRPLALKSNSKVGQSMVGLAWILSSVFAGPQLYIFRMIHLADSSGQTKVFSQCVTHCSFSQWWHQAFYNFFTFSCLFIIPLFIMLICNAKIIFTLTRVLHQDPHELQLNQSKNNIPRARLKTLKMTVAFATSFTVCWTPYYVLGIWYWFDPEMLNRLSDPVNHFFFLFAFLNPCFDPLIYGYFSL
Sequence of Beta-2 adrenergic receptor (Homo sapiens) (P07550 whole entry, looked up): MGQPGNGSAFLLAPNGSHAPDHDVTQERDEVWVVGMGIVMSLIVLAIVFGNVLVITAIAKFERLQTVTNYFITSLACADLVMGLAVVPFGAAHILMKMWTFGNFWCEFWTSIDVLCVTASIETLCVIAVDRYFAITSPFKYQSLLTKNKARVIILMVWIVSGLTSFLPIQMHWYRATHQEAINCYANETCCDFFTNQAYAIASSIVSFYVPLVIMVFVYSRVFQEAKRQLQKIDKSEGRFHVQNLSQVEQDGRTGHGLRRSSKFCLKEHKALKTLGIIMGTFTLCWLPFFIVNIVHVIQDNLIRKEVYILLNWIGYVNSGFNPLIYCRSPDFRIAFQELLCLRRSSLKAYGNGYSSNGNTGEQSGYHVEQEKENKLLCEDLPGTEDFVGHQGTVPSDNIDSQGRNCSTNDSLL
Sequence of Muscarinic acetylcholine receptor M1 (Homo sapiens) (P11229 whole entry, looked up): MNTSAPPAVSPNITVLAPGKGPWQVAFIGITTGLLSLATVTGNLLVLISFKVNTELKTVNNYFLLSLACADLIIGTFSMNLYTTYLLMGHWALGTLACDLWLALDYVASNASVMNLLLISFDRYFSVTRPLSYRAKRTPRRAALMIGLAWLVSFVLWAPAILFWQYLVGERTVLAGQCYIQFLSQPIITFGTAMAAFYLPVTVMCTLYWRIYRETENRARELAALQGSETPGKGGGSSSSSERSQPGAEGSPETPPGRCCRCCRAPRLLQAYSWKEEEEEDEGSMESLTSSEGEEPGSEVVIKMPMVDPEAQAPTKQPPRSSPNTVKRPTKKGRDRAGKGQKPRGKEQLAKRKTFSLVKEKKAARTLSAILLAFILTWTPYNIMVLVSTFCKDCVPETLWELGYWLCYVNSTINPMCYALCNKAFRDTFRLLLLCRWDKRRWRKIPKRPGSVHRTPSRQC
Sequence of KiSS-1 receptor (Homo sapiens) (Q969F8 whole entry, looked up): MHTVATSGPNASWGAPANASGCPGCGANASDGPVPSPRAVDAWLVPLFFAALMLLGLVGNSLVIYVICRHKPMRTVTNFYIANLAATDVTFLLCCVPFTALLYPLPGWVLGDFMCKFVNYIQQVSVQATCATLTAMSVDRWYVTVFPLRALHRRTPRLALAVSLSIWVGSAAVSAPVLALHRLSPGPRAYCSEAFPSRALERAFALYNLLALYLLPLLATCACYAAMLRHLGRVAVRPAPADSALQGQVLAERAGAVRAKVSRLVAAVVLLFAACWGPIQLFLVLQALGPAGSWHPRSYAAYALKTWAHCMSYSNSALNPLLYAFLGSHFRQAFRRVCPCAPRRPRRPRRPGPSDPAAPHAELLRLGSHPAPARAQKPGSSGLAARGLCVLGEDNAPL
Sequence of 5-hydroxytryptamine receptor 2A (Homo sapiens) (P28223 whole entry, looked up): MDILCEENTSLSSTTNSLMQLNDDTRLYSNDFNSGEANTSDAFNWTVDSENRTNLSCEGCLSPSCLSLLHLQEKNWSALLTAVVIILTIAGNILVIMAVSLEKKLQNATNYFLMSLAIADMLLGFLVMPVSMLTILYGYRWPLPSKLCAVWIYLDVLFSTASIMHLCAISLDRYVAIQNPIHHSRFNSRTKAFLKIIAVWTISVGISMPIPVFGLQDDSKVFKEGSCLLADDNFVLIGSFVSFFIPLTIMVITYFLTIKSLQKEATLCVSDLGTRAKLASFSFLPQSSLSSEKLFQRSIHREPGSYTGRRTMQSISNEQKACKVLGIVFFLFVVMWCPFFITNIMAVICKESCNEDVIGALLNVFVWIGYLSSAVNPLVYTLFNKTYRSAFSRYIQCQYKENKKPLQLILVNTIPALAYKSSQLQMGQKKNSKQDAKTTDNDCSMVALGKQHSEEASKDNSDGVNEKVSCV

O=C1c2ccccc2C(=O)c2cc(S(=O)(=O)O)ccc21
Potency [1]: inactive | Potency [2]: inactive | Potency [3]: inactive | Potency [4]: inactive | Potency [5]: inactive | Potency [6]: inactive | Potency [7]: inactive | Potency [8]: inactive | Potency [9]: inactive | Potency [10]: inactive | Potency [11]: inactive | Potency [12]: inactive | Potency [13]: inactive | Potency [14]: inactive | Potency [15]: inactive | Potency [16]: inactive

Nc1ccn([C@@H]2O[C@H](CO)[C@@H](O)[C@@H]2O)c(=O)n1
Potency [1]: inactive | Potency [2]: inactive | Potency [3]: inactive | Potency [4]: inactive | Potency [5]: inactive | Potency [6]: inactive | Potency [7]: inactive | Potency [17]: inactive | Potency [12]: inactive | Potency [13]: inactive | Potency [15]: inactive | Potency [16]: inactive

CNc1ncnc2nc[nH]c12
Potency [1]: inactive | Potency [2]: inactive | Potency [3]: inactive | Potency [4]: inactive | Potency [5]: inactive | Potency [6]: inactive | Potency [7]: inactive | Potency [8]: inactive | Potency [9]: inactive | Potency [10]: inactive | Potency [11]: inactive | Potency [12]: inactive | Potency [13]: inactive | Potency [14]: inactive | Potency [18]: inactive | Potency [15]: inactive | Potency [16]: inactive

Fc1ccc(C(c2ccc(F)cc2)N2CCN(C/C=C/c3ccccc3)CC2)cc1
Potency [1]: 16.8 µM (active) | Potency [2]: inactive | Potency [3]: inactive | Potency [4]: inactive | Potency [5]: inactive | Potency [6]: inactive | Potency [7]: inactive | Potency [17]: inactive | Potency [14]: inactive | Potency [15]: inactive

CC1(C)O[C@@H]2C[C@H]3[C@@H]4C[C@H](F)C5=CC(=O)C=C[C@]5(C)[C@H]4[C@@H](O)C[C@]3(C)[C@]2(C(=O)CO)O1
Potency [1]: inactive | Potency [2]: inactive | Potency [3]: inactive | Potency [4]: inactive | Potency [5]: inactive | Potency [6]: inactive | Potency [7]: inactive | Potency [17]: inactive | Potency [18]: inactive | Potency [15]: inactive | Potency [16]: inactive

COc1nc(C)nc(Cl)c1NC1=NCCN1
Potency [1]: inactive | Potency [2]: inactive | Potency [3]: inactive | Potency [4]: inactive | Potency [5]: inactive | Potency [6]: inactive | Potency [7]: inactive | Potency [17]: inactive | Potency [12]: inactive | Potency [13]: inactive | Potency [14]: inactive | Potency [18]: inactive | Potency [15]: inactive | Potency [16]: inactive

CC(C)(CO)[C@@H](O)C(=O)NCCCO
Potency [1]: inactive | Potency [2]: inactive | Potency [3]: inactive | Potency [4]: inactive | Potency [5]: inactive | Potency [6]: inactive | Potency [7]: inactive | Potency [17]: inactive | Potency [12]: inactive | Potency [13]: inactive | Potency [14]: inactive | Potency [18]: inactive | Potency [15]: inactive | Potency [16]: inactive

Nc1ccc(/C=C/c2ccc(N)cc2S(=O)(=O)O)c(S(=O)(=O)O)c1
activity change, negative = cytotoxicity [1]: -4.83% [at 0.349 µM] | activity, positive = activation [2]: -0.938% [at 0.349 µM] | activity change [3]: -1.31% [at 0.217 µM, hits give high values] | activation [4]: -0.667% [at 0.29 µM] | activation [5]: -1.11% [at 0.217 µM] | activity change, negative = cytotoxicity [6]: -0.304% [at 0.249 µM] | activity change, negative = cytotoxicity [7]: 0.884% [at 0.249 µM] | activity, negative = inhibition [8]: 63.5% [at 0.233 µM] | activation [9]: 1.96% [at 0.292 µM] | activity, negative = inhibition [10]: 18% [at 0.232 µM] | activation [11]: 0.145% [at 0.29 µM] | activation [12]: -0.633% [at 0.349 µM] | activity change, negative = inhibition [13]: -10.6% [at 0.349 µM] | activity change, negative = inhibition [14]: -6.48% [at 0.349 µM] | activation [18]: -7.68% [at 0.349 µM] | activation [15]: -13.5% [at 0.349 µM] | activity change, negative = inhibition [16]: 6.36% [at 0.348 µM]
